Results reported in PubChem BioAssay AID651599 (National Center for Advancing Translational Sciences (NCATS), 2012).
Inconclusive results are not listed. Entries that show only a call come without a potency. The source made the active and inactive calls. The call rests on the fitted dose curve; in most records, active means well fitted inhibition curve with a large enough effect; inconclusive means small, poorly fitted or top-dose-only effect; inactive means no such curve, though single readings can be large or run the other way.
Potency means the concentration at half of the fitted maximal effect.

Each compound was assayed against Tumor susceptibility gene 101 protein (Homo sapiens) (UniProt Q99816) (assay: qHTS Assay for Iinhibitors of HIV-1 Budding by Blocking the Interaction of PTAP/TSG101: Hit Validation in TR assay). Details: Tsg101 binding domain + Texas Red-labeled PTAP peptide, fluorescence polarization, 20 min; series mostly up to 57.5 µM.
Sequence of Tumor susceptibility gene 101 protein (Homo sapiens) (Q99816 whole entry, looked up, the tested form may be a part): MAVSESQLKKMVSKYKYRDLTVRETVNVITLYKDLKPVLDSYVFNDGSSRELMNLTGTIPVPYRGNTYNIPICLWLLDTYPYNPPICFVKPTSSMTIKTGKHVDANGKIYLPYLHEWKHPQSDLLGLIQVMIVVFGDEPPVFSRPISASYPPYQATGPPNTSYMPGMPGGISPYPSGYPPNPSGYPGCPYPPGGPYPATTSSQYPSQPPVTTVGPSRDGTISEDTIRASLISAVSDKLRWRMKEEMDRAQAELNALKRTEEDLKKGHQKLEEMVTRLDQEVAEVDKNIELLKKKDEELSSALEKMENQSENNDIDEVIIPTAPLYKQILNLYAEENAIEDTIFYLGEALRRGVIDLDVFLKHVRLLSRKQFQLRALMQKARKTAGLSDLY
In short: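 Fluorescence polarization: Tsg101 binding domain (10 uM final) with Texas Red-labelled PTAP peptide (50 nM final) in HEPES pH 7.5, 0.15 M NaCl, Tween 20, EDTA, TCEP; 20 min binding at room temperature after compound addition.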
In the case of `COCC1CCN(Cc2c(C(=O)N3CCc4ccccc4C3)nc3ccc(Cl)cn23)C1` (centres undefined), the Potency is reported as “inactive”.
With `Nc1ccc2nc3c(=O)[nH]c(=S)[nH]c3nc2c1` the Potency was “inactive”.
For `CCOC(=O)c1ccc(NC(=O)CSc2nc(-c3cccs3)cc(C(F)(F)F)c2C#N)cc1`, the Potency was “inactive”.
With `C[C@H](O)C(=O)C1=Nc2c(nc(N)[nH]c2=O)NC1` the Potency was “inactive”.
In the case of `CC(=O)N(/N=C1/C(=O)Nc2ccccc21)c1ccccc1`, the Potency is reported as “inactive”.
`O=C(OCCN1C(=O)c2cccc3c(N4CCOCC4)ccc(c23)C1=O)c1ccc(Cl)cc1Cl` was tested, and the Potency was “inactive”.
In the case of `O=c1[nH]nc(-c2ccc(F)cc2)cc1Cc1ccc(F)cc1`, the Potency is reported as “inactive”.
For `Nc1ccc2c3c(cccc13)-c1ccccc1-2`, the Potency was “inactive”.
`O=C1c2cccc3c(O)ccc(c23)C(=O)N1c1ccc(Cl)cc1` was tested, and the Potency was “inactive”.
For `CCn1cc(C=C2C(=O)c3ccccc3C2=O)c2ccccc21`, the Potency was “inactive”.
In the case of `Cc1c(C(=O)N(C)c2cccc(C(F)(F)F)c2)sc2nc3n(c(=O)c12)CCCCC3`, the Potency is reported as “inactive”.
`Oc1ccc2ccc3cccc[n+]3c2c1` was tested, and the Potency was “inactive”.
In the case of `CC[C@H](C)/C=C(C)/C=C/C1=CC2=CC(=O)[C@]3(C)OC(=O)[C@@H](C(C)=O)[C@@H]3C2=CO1`, the Potency is reported as “inactive”.
With `COc1cccc2c1C(=O)c1c(O)c3c(c(O)c1C2=O)C[C@@](O)(C(C)=O)C[C@@H]3O[C@H]1C[C@H](N)[C@H](O)[C@H](C)O1` the Potency was 20.6 µM (active).
For `Cc1nc2ccccc2n2c(O)c(CC(=O)O)cc12`, the Potency was “inactive”.
In the case of `Cc1ccc(CNC(=O)C2CCCN(S(=O)(=O)c3c(C)[nH]c(=O)[nH]c3=O)C2)cc1` (centres undefined), the Potency is reported as “inactive”.
With `COc1ccccc1N1C(=O)c2cccc3c(N(C)CCO)ccc(c23)C1=O` the Potency was “inactive”.
For `COc1c([N+](=O)[O-])c(=O)n(-c2ccccc2)c2ccccc12`, the Potency was “inactive”.
With `Cc1cc[n+](-c2[nH]c(=O)sc2/C=N/N=C(\[O-])c2ccccc2)cc1C` the Potency was “inactive”.
In the case of `Cc1ccc(-c2cccc(NC(=O)C3C4C=CC(C4)C3C(=O)O)c2)o1` (centres undefined), the Potency is reported as “inactive”.
`S=C(NCc1ccccc1)Nc1cccc(Cl)c1` was tested, and the Potency was “inactive”.
For `O=C(NCc1ccco1)c1cccc2c1C(=O)c1ccc(N3CCC(Cc4ccccc4)CC3)cc1S2(=O)=O`, the Potency was “inactive”.
With `Cc1ccc(-c2nc(C=Nc3ccc(O)cc3)c(O)o2)cc1` the Potency was “inactive”.
With `Nc1ccc2nc(-c3ccccc3)c(-c3ccccc3)nc2c1` the Potency was “inactive”.
With `Cc1cc2c(cc1C)NC(c1c(C)n(C)n(-c3ccccc3)c1=O)C1=C(CC(C)(C)CC1=O)N2` (centres undefined) the Potency was “inactive”.
With `CCOC(=O)Cn1c(=NC(=O)c2ccc([N+](=O)[O-])s2)sc2ccccc21` the Potency was “inactive”.
With `O=C(NCc1ccccc1Br)c1cccc2c1C(=O)c1ccc(N3CCC(Cc4ccccc4)CC3)cc1S2(=O)=O` the Potency was “inactive”.
For `C/C(O)=c1/ccc2cccc3nc(C)nc1c23`, the Potency was “inactive”.
With `Cc1cc([N+](=O)[O-])ccc1-c1ccc(/C=N/NC(=O)Cc2ccccc2)o1` the Potency was “inactive”.
In the case of `COc1ccc(/C(O)=C/c2nc3ccccc3n(-c3ccccc3)c2=O)cc1`, the Potency is reported as “inactive”.
With `CCN(c1ccc(N=Cc2c(O)n(Cc3ccc(OC)cc3)c(=O)c3ccccc23)cc1)C(C)C` the Potency was “inactive”.
`Cc1cc(/C=C2\SC(=S)N(Cc3ccco3)C2=O)c(C)n1-c1cccnc1` was tested, and the Potency was “inactive”.
For `CCCCCCn1c(=O)[nH]c2nc3cc(N)ccc3nc2c1=O`, the Potency was “inactive”.
For `O=C1c2ccccc2C(=O)c2c1ccc(O)c2O`, the Potency was “inactive”.
In the case of `CCSc1nnc(-c2sc3nnc(-c4ccccc4)c(-c4ccccc4)c3c2N)o1`, the Potency is reported as “inactive”.
With `O=c1oc2c3c4c(cc2c2c1CCC2)OCCN4CCC3` the Potency was “inactive”.
`CN1C(=O)c2cccc3c(N)ccc(c23)C1=O` was tested, and the Potency was “inactive”.
In the case of `CC1CCCN(Cc2c(O)ccc3c2O/C(=C\c2ccco2)C3=O)C1` (centres undefined), the Potency is reported as “inactive”.
`O=C(O)c1ccccc1C1=Nc2ccc(O)cc2Oc2cc(O)ccc21` was tested, and the Potency was “inactive”.
